# Screening data: PubChem, National Center for Advancing Translational Sciences (NCATS)
# NS1 inh: influenza NS1 inhibition | Potency, µM (top dose mostly 46.1 µM), for the others: at the top dose activity, positive = more growth | AID 2326 | actives 0.4% (n = 270,000); also: actives are rising curves; nearly all actives have a fitted effect of over 50% in size
#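 OD600 was taken as the measure of yeast growth restored by compound in an NS1-expressing S. cerevisiae strain. Cells had been washed out of glucose medium and diluted 1:100 into galactose -URA medium, pH 6.0.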
# AMA1-RON2 inh: disrupts binding of P. falciparum AMA1 to RON2; actives 0.2% (n = 360,000); Potency, µM (doses to about 58.2 µM), without a hit: at the highest dose activity change, negative = inhibition, hits mostly inhibitors; AlphaScreen AMA1-biotinylated RON2 peptide binding; active = well fitted inhibition curve with a large enough effect; inconclusive = small, poorly fitted or top-dose-only effect; inactive = no such curve, though single readings can be large or run the other way;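 also: 0% = vehicle wells and -100% = peptide control; nearly all actives have a fitted effect of over 45% in size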
#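 AMA1 (3D7) with his tag at 25 nM final met compounds first, then biotinylated RON2 peptide at 25 nM; detection used donor plus acceptor beads, 10 µg/mL apiece, read by AlphaScreen after 30 min at room temperature.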
# SARS PLP yeast: blocks SARS-CoV papain-like protease in a yeast assay; S. cerevisiae expressing SARS-CoV PLpro, growth rescue; Potency, µM (highest dose often 32.9 µM), without a hit: at the top dose activity, positive = growth rescue, usual class: activators; actives 0.19% (n = 330,000); also: 0% is about no effect; nearly all actives have a fitted effect of over 55% in size
# * marks the source's active call; other numbers are inactive results; ? = inconclusive; . = no result shown; [ ] = dose if it differs, or a comment. This is a sample that favours compounds with a hit; in the whole collection about 0.65% have one here. Unless noted, calls follow the shape of the full dose curve. Potency is read from the fitted curve at half-maximal effect.
SMILES,NS1 inh,AMA1-RON2 inh,SARS PLP yeast
Cc1ccc2ccc(C(Nc3ccccn3)c3ccccc3)c(O)c2n1 (configuration not stated),-50%,75%,11µM*
Cc1ccc(/C=[N+](\[O-])c2ccc(N(C)C)cc2)c2nsnc12,.,25µM*,-33%
Cc1ccc(CCNC(=O)c2c[nH]c3ccc(S(=O)(=O)Nc4ccc(C)cc4C)cc3c2=O)cc1,.,.,-4%
COc1cc(CCC(=O)NNC(=O)c2cccc(Cl)c2)cc(OC)c1OC,-3%,93%,2%
COc1ccc(C(=O)NCCNC(=O)c2cnccn2)cc1OC,-5%,7%,14%
COc1cc(/C=N/NC(=O)CCc2c(C)n[nH]c2C)ccc1O,11%,16%,-13%
CCN(c1ccc(NC(=O)COC(=O)/C=C/c2cccs2)cc1)C(C)C,.,18µM*,0%
O=C1NC(=O)C2(CCCc3ccccc32)N1 (configuration not stated),0%,1%,?
COc1ccc(OC)c(NC(=O)CSc2nc(=O)n(CCN3CCOCC3)c3c2CCCC3)c1,.,-2%,-1%
CCOC(=O)C1=C(C)N(c2ccccc2)C(=O)/C1=C\c1ccc(O)c(OC)c1,2.5µM*,?,1%
O=c1c(CO)cc(CO)cc(CO)c1O,-1%,22µM*,-5%
COc1ccc([C@H]2[C@H](C(=O)C(C)(C)C)N3N=Cc4ccccc4C3[C@]23N=C(c2ccccc2)OC3=O)cc1OC (some centres not stated),27%,1%,-3%
O=C(CCN1CCOCC1)NCC(=O)Nc1ccc(Br)cc1C(=O)c1ccccc1,-1%,-7%,-1%
CC1(C(=O)NS(=O)(=O)c2cccc(OC(F)F)c2)CCN1C(=O)CCc1cccs1 (configuration not stated),.,-6%,.
COc1ccc(C2N(C(=O)CN3CCCC3)CCCN2S(=O)(=O)c2ccccc2)cc1 (configuration not stated),?,18%,-2%
CCN1/C(=C\C=C\C2=[N+](CC)c3ccccc3C2(C)C)C(C)(C)c2ccccc21,-41%,14µM*,-33%
Nc1ccccc1-c1nnc(SCc2ccccc2Cl)[nH]c1=O,-71%,2%,-34%
CN(C)c1ccc(CN(CC2CCCO2)C(=O)c2cc3ccccc3o2)cc1 (configuration not stated),.,16µM*,-3%
O=C1C(=O)c2ccc(-c3ccccc3)cc2-c2ccccc21,-40%,4%,-78%
CCN1CCCc2cc(CN(CCN3CCOCC3)C(=S)Nc3cccc(Cl)c3)ccc21,.,3.5µM*,8%
CCn1nc(CC(=O)Nc2nnc(CC(=O)N3CCCC3)s2)c2ccccc2c1=O,20µM*,29%,1%
CCc1ccc(-c2cc(C)no2)cc1S(=O)(=O)N1CCN(c2ccccc2)CC1,12%,-5%,-6%
CCN(CC)C(=O)c1sc2nc(-c3cccs3)cc(-c3cccs3)c2c1N,2%,39%,-2%
CC(C)CC(C(=O)Nc1cccc(O)c1)N1C(=O)c2ccccc2C1=O (configuration not stated),?,-4%,9%
Cc1nn(C2CCS(=O)(=O)C2)c(C)c1CN(C)C(=O)c1ccc(F)cc1 (configuration not stated),.,-1%,.
SMILES,NS1 inh,AMA1-RON2 inh,SARS PLP yeast
CCN(CC)c1ccc(NC(=O)COC(=O)CSc2ccc(Br)cc2C)cc1,-63%,10µM*,-40%
Cc1ccc(-c2ccc(S(=O)(=O)N3CCCC3)cc2)cc1,.,-4%,-1%
CC(=O)Oc1cc(C(=O)OCC(=O)N2CCc3ccccc3C2)cc(OC(C)=O)c1OC(C)=O,.,0.32µM*,-1%
CC(NCc1ccc(S(N)(=O)=O)cc1)C(=O)Nc1cccc(Cl)c1 (configuration not stated),3%,-6%,-1%
CCN(c1ccccc1)S(=O)(=O)c1ccc(Oc2ccc(C(C)=O)cc2OC)nc1,.,-1%,-5%
Oc1ccc(CNc2ccc(F)cc2)c2cccnc12,-46%,?,12%
Cc1ccc(CNC(=O)CCS(=O)(=O)Cc2ccc(C)cc2)cc1,?,5%,16%
Cc1ncc([N+](=O)[O-])n1CCOC(N)=O,3%,8%,-1%
O=[N+]([O-])c1ccc(N2CCN(Cc3ccccc3)CC2)c2c1no[n+]2[O-],.,22µM*,.
O=C(NCC1CCN(c2ccc(S(=O)(=O)N3CCOCC3)cc2)CC1)Nc1ccccc1F,-15%,-3%,1%
Cc1ccc(C(=O)CCC(=O)OC(C)C(=O)NC2CCCCC2C)cc1 (configuration not stated),.,11%,-9%
CCCc1c(C(=O)N/N=C/c2ccc(OCc3ccc(F)cc3)cc2)nnn1-c1nonc1N,.,1%,.
CCCOc1cccc(C(=O)Nc2ccc3c(c2)OCCO3)c1,-13%,7%,-13%
Nc1ccc(N=Nc2ccccc2)c2cccnc12,10%,20µM*,-4%
